Experiment [1] in a line: qHTS assay to identify small molecule antagonists of the constitutive androstane receptor (CAR) signaling pathway - cell viability counter screen (AID 1224837). Note: series mostly up to about 92 µM; nearly all actives have a fitted effect of over 45% in size. In outline: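 Using CellTiter-Fluor, viability is scored in HepG2 cells stably carrying hCAR and a 2.2kb CYP2B6 reporter after 23 hr compound exposure across 15 concentrations, with CITCO present at 50 nM.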
In experiment [2] the target is Nuclear receptor subfamily 1 group I member 3 (Homo sapiens) (UniProt Q14994). In words: qHTS assay to identify small molecule antagonists of the constitutive androstane receptor (CAR) signaling pathway (AID 1224838).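 Note: HepG2 cells stably expressing hCAR with CYP2B6 luciferase reporter stimulated by CITCO; nearly all actives have a fitted effect of over 40% in size.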 The method in brief: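 Reporter luminescence was quantified after 24 h exposure of hCAR/CYP2B6-2.2kb double-stable HepG2 cells to compounds at 15 concentrations in the presence of 50 nM CITCO final.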
Sequence of Nuclear receptor subfamily 1 group I member 3 (Homo sapiens) (Q14994 whole entry, looked up): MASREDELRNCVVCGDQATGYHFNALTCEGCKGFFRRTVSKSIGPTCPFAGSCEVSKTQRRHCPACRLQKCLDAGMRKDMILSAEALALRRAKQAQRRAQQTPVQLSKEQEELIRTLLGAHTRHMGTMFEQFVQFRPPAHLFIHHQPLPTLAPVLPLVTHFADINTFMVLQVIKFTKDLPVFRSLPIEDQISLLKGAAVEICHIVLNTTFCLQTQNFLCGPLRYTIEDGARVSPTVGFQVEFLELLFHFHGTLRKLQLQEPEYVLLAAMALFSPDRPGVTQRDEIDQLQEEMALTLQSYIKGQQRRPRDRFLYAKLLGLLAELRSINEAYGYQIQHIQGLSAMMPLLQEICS

Experiment [3] has the same target. Description: qHTS assay to identify small molecule agonists of the constitutive androstane receptor (CAR) signaling pathway (AID 1224839). Note: series mostly up to about 92 µM; nearly all actives have a fitted effect of over 15% in size. The method in brief:
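Cells were plated and incubated 4 hrs, then dosed with compounds at 15 concentrations. PK11195 was added to 0.75 uM final. After 24 hrs at 37 C, luciferase luminescence was measured.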

Experiment [4] can be described thus: qHTS assay to identify small molecule antagonists of the estrogen related receptor signaling pathway with the pleiotropic PPARgamma coactivator (PGC) from Tox21 10K library - cell viability counter screen (AID 1224840; active = well fitted cell-killing curve with a large enough effect in the repeat runs, not every such curve was filed as active; note: nearly all actives have a fitted effect of over 40% in size). The method in brief:
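Here the PGC/ERR cells serve as a cytotoxicity control: they are exposed to compounds for 17.5 hours at 37 C, and live-cell signal is quantified using CellTiter-Fluor fluorescence.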

In experiment [5] the target is Thyrotropin receptor (Homo sapiens) (UniProt P16473). In words: qHTS assay to identify small molecule agonists of the thyroid stimulating hormone receptor (TSHR) signaling pathway (AID 1224843; calls by dose curve; note: nearly all actives have a fitted effect of over 45% in size; note: potency is the fitted concentration of half-maximal effect). The method in brief: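 TSHR-HEK293 cells in agonist mode, 30 min room-temperature step, then cAMP measured by competitive HTRF (cAMP-d2 with anti-cAMP cryptate) after 1 h at room temperature. Tested at 15 concentrations in triplicate.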
Sequence of Thyrotropin receptor (Homo sapiens) (P16473 whole entry, looked up): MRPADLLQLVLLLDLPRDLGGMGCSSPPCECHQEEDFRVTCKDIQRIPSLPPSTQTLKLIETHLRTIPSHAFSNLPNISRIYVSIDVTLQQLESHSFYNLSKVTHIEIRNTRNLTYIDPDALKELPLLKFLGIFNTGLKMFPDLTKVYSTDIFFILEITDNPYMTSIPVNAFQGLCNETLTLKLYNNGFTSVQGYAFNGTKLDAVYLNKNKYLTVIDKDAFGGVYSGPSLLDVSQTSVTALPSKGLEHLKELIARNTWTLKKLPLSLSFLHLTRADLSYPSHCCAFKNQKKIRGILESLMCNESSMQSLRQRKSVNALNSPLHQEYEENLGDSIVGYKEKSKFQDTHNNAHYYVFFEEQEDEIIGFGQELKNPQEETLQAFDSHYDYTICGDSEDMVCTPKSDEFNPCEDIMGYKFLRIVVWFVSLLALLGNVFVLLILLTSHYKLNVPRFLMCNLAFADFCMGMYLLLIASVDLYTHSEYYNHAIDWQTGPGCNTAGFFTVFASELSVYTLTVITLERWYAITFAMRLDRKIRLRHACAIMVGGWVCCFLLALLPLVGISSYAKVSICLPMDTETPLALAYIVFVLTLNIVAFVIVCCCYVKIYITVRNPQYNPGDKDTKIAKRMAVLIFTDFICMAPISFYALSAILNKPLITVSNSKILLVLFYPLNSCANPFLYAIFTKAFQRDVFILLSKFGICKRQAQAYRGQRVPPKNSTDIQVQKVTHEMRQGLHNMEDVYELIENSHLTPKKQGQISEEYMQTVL
In general terms: Quantitative high-throughput screening tests each substance at several concentrations.

Experiment [6] is described as follows: qHTS assay to identify small molecule agonists of the hypoxia (HIF-1) signaling pathway - cell viability counter screen (AID 1224844; calls by dose curve; note: nearly all actives have a fitted effect of over 50% in size). In outline:
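Multiplexed with the HRE beta-lactamase assay, this viability read used CellTiter-Glo luminescence (30 min, RT) on HRE-bla ME-180 cells treated 17 hrs with compounds in 0.5% dialyzed FBS medium.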

The nature of experiment [7]: qHTS assay to identify small molecule agonists of the hypoxia (HIF-1) signaling pathway (AID 1224846; active = well fitted activation curve with a large enough effect in the signal ratio in the repeat runs, not every such curve was filed as active; the % refers to the signal ratio). In outline:
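Hypoxia-pathway activation was scored as increased beta-lactamase from an HRE-controlled reporter in ME-180 cells; plated at 2,000 cells per well with 0.5% dialyzed FBS, they were exposed 17 hrs to compounds and then given CCF4-AM.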

Experiment [8] in a line: qHTS RealTime-Glo MT Cell Viability Assay in HepG2 cells - 24 hour (AID 1224867). Note: nearly all actives have a fitted effect of over 50% in size. In outline:
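HepG2 cells (600/well) were dispensed with RealTime-Glo reagents, incubated 5 h at 37 °C, then treated with compounds in DMSO for up to 40 h. Nonlytic NanoLuc luminescence reflecting viable cells was read at each stated time point.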

A short description of experiment [9]: qHTS RealTime-Glo MT Cell Viability Assay in HEK293 cells - 32 hour (AID 1224868). Note: nearly all actives have a fitted effect of over 50% in size. Note: potency is the fitted concentration of half-maximal effect. The method in brief:
(§1)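 HEK293 cells seeded with NanoLuc/prosubstrate reagent, rested 5 h at 37 C, then dosed and kept at 37 C up to 40 h. Nonlytic real-time luminescence from viable cells read at 0, 8, 16, 24, 32 and 40 h.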

The nature of experiment [10]: A CellTox Green Cytotoxicity Assay to monitor cytotoxicity in HEK293 cells - 0 hour (AID 1224869). Note: nearly all actives have a fitted effect of over 50% in size. Note: potency is the fitted concentration of half-maximal effect. The method in brief:
(§2)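 Seeding of HEK293 cells together with cytotoxicity dye preceded a 5 h incubation at 37 C/5% CO2. Test compounds in DMSO were then added and fluorescence monitored across 40 h.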

Experiment [11] in a line: qHTS RealTime-Glo MT Cell Viability Assay in HepG2 cells - 40 hour (AID 1224870). Note: nearly all actives have a fitted effect of over 50% in size. The method in brief: (§3)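 HepG2 cells (600/well) mixed with RealTime-Glo MT reagent, settled 5 h at 37 C/5% CO2 before compound addition. Nonlytic NanoLuc luminescence from viable-cell prosubstrate reduction read repeatedly during 40 h treatment at 37 C.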
A short description of experiment [12]: A CellTox Green Cytotoxicity Assay to monitor cytotoxicity in HEK293 cells - 40 hour (AID 1224871). Note: nearly all actives have a fitted effect of over 45% in size. Note: potency is the fitted concentration of half-maximal effect. The method in brief:
as §2

Experiment [13] is described as follows: qHTS RealTime-Glo MT Cell Viability Assay in HEK293 cells - 16 hour (AID 1224872). The method in brief:
as §1

A short description of experiment [14]: qHTS RealTime-Glo MT Cell Viability Assay in HepG2 cells - 8 hour (AID 1224873). Note: nearly all actives have a fitted effect of over 55% in size. In outline:
as §3

Experiment [15] can be described thus: qHTS assay to identify small molecule agonists of H2AX (AID 1224845; active = well fitted activation curve with a large enough effect in the signal ratio in the repeat runs, not every such curve was filed as active; the % refers to the signal ratio). The method in brief: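 Wild-type CHO-K1 cells, plated overnight, exposed 3hr at 37C to 15 concentrations (0.76% DMSO final). Lysed, then HTRF anti-pH2AX (S139) cryptate and anti-H2AX-d2 antibodies, 24 hr room temperature; 665/620 nm emission read.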
A short description of experiment [16]: qHTS assay to identify small molecule agonists of H2AX - cell viability counter screen (AID 1224847; calls by dose curve; note: top concentration of the series differs between compounds; nearly all actives have a fitted effect of over 30% in size). In outline: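 Cytotoxicity counter screen in wild-type CHO-K1 cells: a 3 hr compound treatment at 37C across 15 concentrations, followed by CellTiter-Glo luminescence to gauge viable cells.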

Where “and” joins values, the source holds several entries; their conditions need not be identical. Equal values may be shown once. Records with an inconclusive call do not appear. Some compounds were tested as several samples or in several runs, with calls that do not always agree. Calls of active or inactive are those of the source. Unless noted, calls come from the whole dose curve; as a rule, active = well fitted curve in the direction sought with a large enough effect in the repeat runs; inconclusive = weak or mixed curves; inactive = no such curve, though single readings can be large; an effect the other way counts as inactive or inconclusive.

Take `C1CN2CCN1CC2`: the Potency entry in [1], in [2], in experiment [3], in experiment [4], in [5] and in [6] was “inactive” throughout. Besides, the Potency entry in experiment [9] is “inactive”. In addition, the result in experiment [7], in experiment [8], in [11] and in experiment [13] was inactive. Besides, the Potency result in experiment [10] was “inactive and 21.9 µM (active)”; in experiment [12], “inactive and 17.4 µM (active)”.

On to `CC(C)(Cl)Cl`, for which the Potency entry in [1], in experiment [2], in [3], in experiment [4], in experiment [5] and in [6] was “inactive” throughout. Moreover, the Potency result in experiment [9], in experiment [10] and in experiment [12] was “inactive” each time. Moreover, the result in experiment [7], in experiment [8], in [11], in experiment [13] and in experiment [14] was inactive.

For `CCCN(CCC)c1c([N+](=O)[O-])cc(C(F)(F)F)cc1[N+](=O)[O-]`, the Potency result in [1], in experiment [2], in [3], in [4], in experiment [6] and in experiment [15] was “inactive” in each case. Moreover, the Potency entry in [16], in [9] and in [12] was “inactive” in each case. In addition, the Potency was 10.8 µM (active) and 12.2 µM (active) in experiment [5]; 1.55 µM (active) and inactive in experiment [10]. Further, the result in [7], in [8], in experiment [11], in [13] and in experiment [14] was inactive.

In the case of `CCCCN(CC)C(=O)SCCC`, the Potency entry in experiment [1], in experiment [2], in experiment [3], in experiment [4], in experiment [5] and in experiment [6] was “inactive” each time. Also, the Potency result in experiment [15], in experiment [10] and in [12] was “inactive” throughout. For the same molecule, the outcome in [7], in experiment [8], in experiment [11], in experiment [13] and in experiment [14] was inactive. Further, the Potency entry in experiment [9] is “inactive and 19.5 µM (active)”.

For `C1CC2OC2CC1C1CO1` (stereo not given), the Potency result in experiment [1], in experiment [2], in [3], in [4], in experiment [5] and in experiment [6] was “inactive” each time. Also, the Potency result in experiment [15], in experiment [9], in experiment [10] and in experiment [12] was “inactive” in each case. The call in experiment [7], in experiment [8] and in experiment [13] was inactive.

Take `CCCCCCCCCCCC#N`: the Potency result in [1], in experiment [2], in experiment [3], in experiment [4], in experiment [5] and in experiment [6] was “inactive” throughout. In addition, the Potency entry in experiment [15] and in experiment [9] was “inactive” in each case. Further, the molecule was classed as inactive in experiment [7], in experiment [8], in [11] and in experiment [13]. In addition, the Potency entry is “inactive and 45.2 µM (active)” in [10]; “inactive and 40.3 µM (active)” in [12].

Regarding `Cc1ccccc1O`, the Potency entry in [1], in experiment [2], in [3], in [4], in [5] and in experiment [6] was “inactive” throughout. Further, the Potency result in experiment [9], in experiment [10] and in experiment [12] was “inactive” in each case. Also, the molecule was called inactive in experiment [7], in experiment [8], in experiment [13] and in experiment [14].

`O=C1CCCN1`: the Potency entry in [1], in [2], in experiment [3], in experiment [4], in experiment [5] and in experiment [6] was “inactive” throughout. Besides, the Potency result in [15], in experiment [9], in experiment [10] and in experiment [12] was “inactive” each time. For the same molecule, the molecule was classed as inactive in experiment [7], in experiment [8], in experiment [11] and in experiment [13].

In the case of `CCC12COCN1COC2`, the Potency result in experiment [1], in experiment [2], in [3], in experiment [4], in experiment [5] and in experiment [6] was “inactive” each time. The Potency entry in experiment [9], in experiment [10] and in experiment [12] was “inactive” each time. The result in experiment [7], in experiment [8], in experiment [11], in [13] and in [14] was inactive.

Regarding `CCCN(CCC)N=O`, the Potency entry in experiment [1], in experiment [2], in experiment [3], in experiment [4], in experiment [5] and in experiment [6] was “inactive” in each case. Also, the Potency entry in [15], in experiment [16], in experiment [9], in [10] and in experiment [12] was “inactive” throughout. Further, the molecule was classed as inactive in experiment [7], in experiment [8] and in experiment [13].

These data come from PubChem BioAssay (Tox21).
